Test results: PubChem BioAssay (Tox21)
Records with an inconclusive call do not appear. Entries that show only a call come without a potency. Activity calls are given as the source filed them. Calls come from the whole dose curve; as a rule, active = well fitted cell-killing curve with a large enough effect in the repeat runs; inconclusive = weak or mixed curves, or effect the other way; inactive = flat fitted curve, though single readings scatter.

Experiment: Human pregnane X receptor (PXR) small molecule agonists, qHTS cell viability counter screen (AID 1346977); note: nearly all actives have a fitted effect of over 50% in size
Conditions: PXR-Luc HepG2 viability, CellTiter-Fluor, 24 h; series mostly up to 92.4 µM
How it was run: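 HepG2 cells stably carrying the PXR-Luc reporter are cultured with 5% charcoal-stripped FBS and treated with compounds for 24hr. CellTiter-Fluor is added at 23hr and fluorescence is read after 1hr.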
Potency is the fitted concentration of half-maximal effect.

| SMILES | Potency |
| --- | --- |
| CCOC(=O)C(Cl)Cc1cc(-n2nc(C)n(C(F)F)c2=O)c(F)cc1Cl (centres undefined) | inactive |
| C[C@H](CN1CCOCC1)C(C(=O)N1CCCC1)(c1ccccc1)c1ccccc1 | 83.4 µM (active) |
| O=C(Cl)C(Cl)Cl | inactive |
| Cc1ccc(S(=O)(=O)N[C@@H](CCCCN)C(=O)CCl)cc1 | inactive |
| NC(=O)OCCCc1ccccc1 | inactive |
| Cn1c(N)nc2c3cccnc3ccc21 | 26 µM (active) |
| C[C@@H](N)[C@@H](O)c1ccccc1 | inactive |
| CCC(CC)(CNC(=O)CCCO)c1cccc(OC)c1 | inactive |
| CCOC(=O)c1ncn2c1CN(C)C(=O)c1c(I)cccc1-2 | inactive |
| COc1cccc([C@@]2(O)CCCC[C@@H]2CN(C)C)c1 | inactive |
| CCC(C(N)=O)N1CCCC1=O (centres undefined) | inactive |
| CC(=NC#N)N(C)Cc1ccc(Cl)nc1 | inactive |
| COc1cc(CC(C)N)cc(OC)c1OC (centres undefined) | inactive |
| ClC1=C(Cl)C2(Cl)C(CBr)CC1(Cl)C2(Cl)Cl (centres undefined) | inactive |
| CCCOC(=O)Cc1ccc(OCC(=O)N(CC)CC)c(OC)c1 | inactive |
| Cl/C=C/CCl | inactive |
| OCC(Cl)CCl (centres undefined) | inactive |

| SMILES | Potency |
| --- | --- |
| C[C@H](N)C(=O)c1ccccc1 | inactive |
| CCOP(=S)(OCC)Oc1ccc(Cl)cc1Cl | inactive |
| CCC(C)C(C)(COC(N)=O)COC(N)=O (centres undefined) | inactive |
| COC[C@@H](NC(C)=O)C(=O)NCc1ccccc1 | inactive |
| BrCc1ccc(Br)cc1 | inactive |
| CCCCCCCCSC(=O)Oc1cc(Cl)nnc1-c1ccccc1 | inactive |
| CN1C(=O)COc2c(C(=O)NC3CN4CCC3CC4)cc(Cl)cc21 (centres undefined) | inactive |
| COC1=CC(=O)O[C@@H](/C=C/c2ccccc2)C1 | inactive |
| C=CCC1(C(C)CC)C(=O)NC(=O)NC1=O (centres undefined) | inactive |
| O=C(Cl)c1ccccc1 | inactive |
| CNC(=O)Oc1cc(C)c(N(C)C)c(C)c1 | inactive |
| N[C@@H](Cc1ccc(Oc2cc(I)c(O)c(I)c2)c(I)c1)C(=O)O | inactive |
| C=C(Cl)CSC(=S)N(CC)CC | inactive |
| C=C1CC[C@@]2(O)[C@H]3Cc4ccc(O)c5c4[C@@]2(CCN3CC2CC2)[C@H]1O5 | inactive |
| Cn1c(CCCC(=O)O)nc2cc(N(CCCl)CCCl)ccc21 | inactive |
| CS(=O)(=O)Cl | inactive |
| Nc1c(Cl)c(F)nc(OCC(=O)O)c1Cl | inactive |
